# PubChem BioAssay
# Active and inactive are the calls of the source. Unless noted, no rule for the calls is given here.
# Columns and labels:
# [1] = inhibitors of mitochondrial cytochrome c release, biochemical, purified mitochondria (AID 1603); details: stronger effect = lower value;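 also: mouse liver mitochondria challenged with calcium chloride; signal normalized to the plate average as 100%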
# [2] = inhibitors of polyQ protein aggregation (AID 1604); details: polyglutamine-induced protein aggregation inhibition assay; stronger effect = higher value; tested at 2.5 µM
# [3] = enhancers of glutamate uptake in motor neurons, MN-1 cell line (AID 1612); details: MN-1 motor neuron cells, stronger effect = higher value;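 also: tested at 1 µM final; 0% = mean of DMSO vehicle wells on each plate; positive means more glutamate uptake than control and negative means less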
# [4] = reducers of polyQ inclusions in PC12 cells, cell-based, NGF-treated PC12, GFPQ80 (AID 1614); details: PC12 NGF-treated GFP-polyQ80 inclusion reduction;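 also: lower means fewer inclusions and 0 means no inclusions at all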
# [5] = suppressors of polyglutamine aggregation in yeast, 75Q-TubH (AID 1616); details: S. cerevisiae 75Q-TubH polyglutamine aggregation suppression; stronger effect = higher value
# [6] = inhibitors of Cryptococcus chitosan production, flow cytometry, Cibacron Brilliant Red staining (AID 1347148); details: Cryptococcus neoformans chitosan, stronger effect = lower value; at 10 µM unless noted;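 also: compound exposure lasted three days at 37 degrees C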
# [7] = biological target: 6-phosphogluconate dehydrogenase, decarboxylating (Homo sapiens) (UniProt P52209); test: 6PGD enzyme inhibitors, primary screen, biochemical, human, recombinant enzyme, NADPH absorbance (AID 1159550;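 active = at least 20% inhibition of 6-phosphogluconate dehydrogenase activity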); details: recombinant 6PGD, NADPH absorbance 341 nm; at 10 µM; stronger effect = higher value
# Sequence of 6-phosphogluconate dehydrogenase, decarboxylating (Homo sapiens) (P52209 whole entry, looked up): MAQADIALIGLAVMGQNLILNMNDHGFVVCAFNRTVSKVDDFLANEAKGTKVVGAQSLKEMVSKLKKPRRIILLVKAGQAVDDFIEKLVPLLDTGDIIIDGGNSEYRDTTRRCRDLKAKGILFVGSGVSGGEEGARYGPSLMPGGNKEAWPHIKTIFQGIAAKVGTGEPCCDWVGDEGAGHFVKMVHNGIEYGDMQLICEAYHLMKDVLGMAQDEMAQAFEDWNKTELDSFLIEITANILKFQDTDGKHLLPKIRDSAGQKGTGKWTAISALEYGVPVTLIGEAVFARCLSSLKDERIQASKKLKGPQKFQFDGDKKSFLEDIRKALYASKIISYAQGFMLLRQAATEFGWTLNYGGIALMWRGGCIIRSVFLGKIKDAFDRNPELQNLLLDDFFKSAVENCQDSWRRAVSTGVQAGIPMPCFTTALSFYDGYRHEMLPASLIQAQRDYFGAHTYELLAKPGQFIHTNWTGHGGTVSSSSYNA
structure (smiles),measurement,setting,value
CCOc1ccccc1OCC1CNCCO1 (stereo unspecified),cytochrome c release ratio,[1],1.06
same,inhibition of aggregation,[2],12.9%
same,glutamate uptake change,[3],20.1%
same,inclusion score,[4],2
same,aggregation suppression score,[5],1.38
Clc1cc(Cl)c(OCC#CI)cc1Cl,cytochrome c release ratio,[1],8.98
same,inhibition of aggregation,[2],58.5%
same,glutamate uptake change,[3],15.9%
same,aggregation suppression score,[5],-0.184
O=C1NCN(c2ccccc2)C12CCN(CCCC(c1ccc(F)cc1)c1ccc(F)cc1)CC2,fold fluorescence,[6],5.05 [at 105.1 µM] (inactive)
CCCn1cnc2c1c(=O)n(CCCCC(C)=O)c(=O)n2C,inhibition,[7],-7.06% (inactive)
